This is an account of results in PubChem BioAssay (NCATS).

In assay [1] the target is Estrogen receptor (Homo sapiens) (UniProt P03372). As to the kind of experiment: qHTS assay for small molecule antagonists of estrogen receptor alpha signaling (AID 588513; active means well fitted curve in the direction sought with a large enough effect in the signal ratio, with a control signal flat, not every such curve was filed as active; the % refers to the signal ratio; further: on the % scale 0 is the no-effect control and ±100 the full control effect). An outline of the steps: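 Cells were plated at 5000/well and incubated 4 h at 37 C. Compounds were added as 1:2 dilution series, duplicates. 17-beta-estradiol (0.5nM final) was added for 18 h before CCF4 detection.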

Assay [2] has the same target. In words: qHTS assay for small molecule agonists of estrogen receptor alpha signaling (AID 588514; calls by dose curve;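 further: 0% = vehicle only and 100% = reference agonist; nearly all actives have a fitted effect of over 70% in size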). In short, it runs like this: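 EC50 and efficacy came from Hill fits of beta-lactamase reporter signal (CCF4 dye, 2 h at room temperature) scaled between DMSO and 20 nM 17-beta-estradiol. Agonist mode: HEK293 ER-alpha-UAS-bla cells in charcoal/dextran-stripped serum medium, 18 h compound exposure at 37 C.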
(qHTS replaces the single test concentration by a dilution series.)

Assay [3] in a line: qHTS assay for small molecule antagonists of peroxisome proliferator-activated receptor delta signaling (AID 588535; active means well fitted inhibition curve with a large enough effect in the signal ratio, with a control signal flat, not every such curve was filed as active; the % refers to the signal ratio;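 on max response: cells co-treated with a PPAR-delta agonist as stimulator during compound exposure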). Conditions: HEK293T PPARd-UAS-bla, beta-lactamase FRET ratio, 18 h; 460 nm channel. An outline of the steps: (§1)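 Titrations were run on PPAR-delta-UAS-bla HEK293T cells in charcoal/dextran-stripped serum, incubated 18 h at 37 C. CCF4 fluorescence (460/530 nm) after 2 h RT; Hill equation yields IC50 and maximal response.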

Assay [4] deals with Peroxisome proliferator-activated receptor delta (Homo sapiens) (UniProt Q03181). The assay is described as above. An outline of the steps:
as §1

Assay [5] in a line: qHTS assay for small molecule agonists of retinoid X receptor alpha signaling (AID 588544; calls by dose curve;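 on activation: 0% = DMSO basal wells and 100% = reference agonist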). Conditions: HEK293T RXRa-UAS-bla, beta-lactamase reporter, 18 h; 530 nm emission.
Assay [6] concerns the target Retinoic acid receptor RXR-alpha (Homo sapiens) (UniProt P19793). The description is as above.
In assay [7] the target is Thyroid hormone receptor beta (Homo sapiens) (UniProt P10828). In words: qHTS assay for small molecule agonists of thyroid hormone receptor beta signaling (AID 588545; calls by dose curve;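 further: 0% = DMSO only and 100% = 10 nM T3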). In short, it runs like this: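 Compounds were tested as agonists in TR-UAS-bla-GripTite HEK 293 cells. After 18 hrs at 37 C, CCF4 substrate was added and fluorescence read after 2 hrs at room temperature.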

A short description of assay [8]: qHTS assay for small molecule antagonists of retinoid X receptor alpha signaling (AID 588546; active means well fitted inhibition curve with a large enough effect in the signal ratio, with a control signal flat, not every such curve was filed as active; the % refers to the signal ratio;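 further: cells stimulated with 9-cis-retinoic acid as agonist; on the % scale 0 is the no-effect control and ±100 the full control effect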). Conditions: HEK293T RXRa-UAS-bla, beta-lactamase ratio, antagonist mode; measured here: W530 green channel, cytotoxicity proxy. In short, it runs like this: (§2)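 Beta-lactamase reporter inhibition, read as CCF4 fluorescence ratio (ex 405, em 460/530 nm) after 2 h at RT. HEK293T UAS-bla cells, 2500/well, were stimulated with 9-cis-RA at 500 or 100 nM final alongside test compound for 18 h at 37 C.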

For assay [9], the target named is Retinoic acid receptor RXR-alpha (Homo sapiens) (UniProt P19793). Described as above. The conditions noted are these: HEK293T RXRa-UAS-bla, beta-lactamase ratio, antagonist mode. An outline of the steps:
as §2

The nature of assay [10]: qHTS assay for environmental chemicals that activate the Aryl hydrocarbon Receptor (AhR) signaling pathway (AID 651777). Further: % of control where 0% means no effect; nearly all actives have a fitted effect of over 15% in size. Conditions: 1A2-DRE human hepatoma cells, luciferase, 24 h; activation: stronger effect = higher value. An outline of the steps:
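Human hepatoma 1A2-DRE cells, stably carrying a dioxin response element and CYP1A2 promoter driving luciferase, were exposed to compounds for 24 hr at 37 C and 5% CO2. Luciferase signal was then read after 30 min One-Glo at room temperature.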

For assay [11], the target named is Peroxisome proliferator-activated receptor alpha (Homo sapiens) (UniProt Q07869). In words: qHTS assay for small molecule agonists of the peroxisome proliferator-activated receptor alpha (PPARalpha) signaling pathway (AID 651778). Further: % of control where 0% means no effect. Conditions: PathHunter PPARalpha complementation, chemiluminescence, 6 h; max response: stronger effect = higher value. An outline of the steps:
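Chemiluminescence from complemented enzyme reported PPARalpha activation in cells after 6 hr of compound treatment at 37 C. The detection reagent was incubated for 60 min at room temperature, and compounds were scored as agonists.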

A short description of assay [12]: qHTS assay for small molecule agonists of the antioxidant response element (ARE) signaling pathway measured by Nrf2-dependant transcriptional activity (AID 720636; active means well fitted curve in the direction sought with a large enough effect in the repeat runs; an effect the other way counts as inactive or inconclusive; further: % of control where 0% means no effect). In short, it runs like this: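 ARE-luc HepG2 cells carrying an Nrf2-responsive luciferase reporter were plated in medium with 1% dialyzed FBS, left 6 hr at 37 C to attach, then exposed to compound for 16 hr. Luciferase luminescence was read after ONE-Glo addition.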

Assay [13] in a line: qHTS assay for small molecule agonists of the antioxidant response element (ARE) signaling pathway measured by Nrf2-dependant transcriptional activity - cell viability counter screen (AID 720653; active means well fitted curve in the direction sought with a large enough effect in the repeat runs; an effect the other way counts as inactive or inconclusive; further: on the % scale 0 is the no-effect control and ±100 the full control effect). Conditions: ARE-bla HepG2 viability, CellTiter-Glo ATP luminescence, 16 h; max response: stronger effect = lower value. In short, it runs like this: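 Cytotoxicity counter screen: intracellular ATP quantified by CellTiter-Glo luminescence in the same ARE-bla HepG2 plates, after 16 h compound exposure and a 2 h beta-lactamase substrate step.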

Assay [14] in a line: qHTS assay for cell viability of HEK293 cells (AID 743288). Further: on the % scale 0 is the no-effect control and ±100 the full control effect; nearly all actives have a fitted effect of over 50% in size. The conditions noted are these: ATP luminescence (CellTiter-Glo), 18 h; max response: stronger effect = lower value. An outline of the steps: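 Quantitative high-throughput screen: compounds were pinned onto parental HEK293 cells (2,000 per well) after a minimum 5 h settling at 37 C, incubated 18 h at 37 C, and intracellular ATP measured by luciferase luminescence.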

Assay [15] is described as follows: qHTS assay for cell viability of the p53RE-bla HCT-116 cell line (AID 743292). Further: on the % scale 0 is the no-effect control and ±100 the full control effect; nearly all actives have a fitted effect of over 55% in size. In short, it runs like this: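 CellSensor p53RE-bla HCT-116 cells, 4,000/well, preincubated 5 h at 37 C, then exposed to compounds in DMSO for 16 h at 37 C. Viability read as CellTiter-Glo luminescence (intracellular ATP) after 30 min at room temperature.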
For assay [16], the target named is Nuclear receptor subfamily 1 group I member 2 (Rattus norvegicus) (UniProt Q9R1A7). As to the kind of experiment: qHTS assay for small molecule activators of the rat pregnane X receptor (rPXR) signaling pathway (AID 651751; call rule not given here; further: 0% is about no effect). The conditions noted are these: rPXR reporter cells, luciferase (One-Glo), 24 h.
The target in assay [17] is Glucocorticoid receptor (Homo sapiens) (UniProt P04150). As to the kind of experiment: qHTS assay for small molecule agonists of glucocorticoid receptor signaling (AID 588532; active means well fitted curve in the direction sought with a large enough effect in the signal ratio, with a control signal flat; the % refers to the signal ratio;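 further: 100% = dexamethasone at 0.1 µM and 0% = DMSO only wells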). The conditions noted are these: HeLa MMTV-bla, beta-lactamase ratio, agonist, 18 h; stronger effect = higher value; percent of dexamethasone control, DMSO zero. In short, it runs like this: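 Using MMTV-bla HeLa cells in medium with 1% stripped FBS and 25 mM HEPES, compounds were titrated and incubated overnight-length (18 h). Beta-lactamase cleavage of CCF4 was quantified by dual-emission fluorescence.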

Assay [18] shares this target. In words: qHTS assay for small molecule antagonists of glucocorticoid receptor signaling (AID 588533; active means well fitted inhibition curve with a large enough effect in the signal ratio, with a control signal flat, not every such curve was filed as active; the % refers to the signal ratio;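 further: cells stimulated with 2 nM dexamethasone as agonist; on the % scale 0 is the no-effect control and ±100 the full control effect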). An outline of the steps: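 Antagonist-mode qHTS: compound titrations added to GRE-bla HeLa cells, then dexamethasone 2 nM final; 18 h, 37 C. CCF4 FRET fluorescence normalized to dexamethasone and DMSO; IC50 from Hill fit.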
Assay [19] is described as follows: qHTS assay for small molecule activators of the nuclear factor-kappa B (NF-kB) signaling pathway (AID 651749; active means well fitted activation curve with a large enough effect in the signal ratio; the % refers to the signal ratio; further: series mostly up to about 77 µM; % of control where 0% means no effect). Conditions: NF-kB-bla ME-180 cells, beta-lactamase FRET ratio, 16 h; activation: stronger effect = higher value. In short, it runs like this:
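Activation measured after 16 hr compound treatment at 37C, 5% CO2, of 2,000 ME-180 cells/well stably expressing an NF-kB response element–driven beta-lactamase reporter, via FRET-disruption fluorescence.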

Assay [20] in a line: qHTS assay for small molecule activators of the human pregnane X receptor (PXR) signaling pathway (AID 720659; call rule not given here; further: 0% is about no effect).

Records with an inconclusive call do not appear. The source made the active and inactive calls. Unless noted, the call rests on the fitted dose curve; in most records, active means well fitted curve in the direction sought with a large enough effect; inconclusive means small, poorly fitted or top-dose-only effect, or another doubt; inactive means no such curve, though single readings can be large; an effect the other way counts as inactive or inconclusive.

Chain of Retinoic acid receptor RXR-alpha (Homo sapiens) (P19793 whole entry, looked up): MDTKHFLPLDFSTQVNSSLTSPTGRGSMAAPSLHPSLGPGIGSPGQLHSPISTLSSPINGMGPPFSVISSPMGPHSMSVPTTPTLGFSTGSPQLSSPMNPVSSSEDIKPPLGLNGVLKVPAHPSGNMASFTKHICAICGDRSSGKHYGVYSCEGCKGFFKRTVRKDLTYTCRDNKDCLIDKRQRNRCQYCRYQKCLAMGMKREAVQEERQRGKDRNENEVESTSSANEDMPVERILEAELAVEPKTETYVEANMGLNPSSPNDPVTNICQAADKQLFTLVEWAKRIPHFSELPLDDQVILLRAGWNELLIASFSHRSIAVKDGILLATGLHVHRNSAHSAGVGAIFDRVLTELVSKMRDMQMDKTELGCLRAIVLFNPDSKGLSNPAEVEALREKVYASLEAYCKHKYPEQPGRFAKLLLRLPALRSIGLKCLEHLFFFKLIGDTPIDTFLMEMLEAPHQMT
Chain of Nuclear receptor subfamily 1 group I member 2 (Rattus norvegicus) (Q9R1A7 whole entry, looked up): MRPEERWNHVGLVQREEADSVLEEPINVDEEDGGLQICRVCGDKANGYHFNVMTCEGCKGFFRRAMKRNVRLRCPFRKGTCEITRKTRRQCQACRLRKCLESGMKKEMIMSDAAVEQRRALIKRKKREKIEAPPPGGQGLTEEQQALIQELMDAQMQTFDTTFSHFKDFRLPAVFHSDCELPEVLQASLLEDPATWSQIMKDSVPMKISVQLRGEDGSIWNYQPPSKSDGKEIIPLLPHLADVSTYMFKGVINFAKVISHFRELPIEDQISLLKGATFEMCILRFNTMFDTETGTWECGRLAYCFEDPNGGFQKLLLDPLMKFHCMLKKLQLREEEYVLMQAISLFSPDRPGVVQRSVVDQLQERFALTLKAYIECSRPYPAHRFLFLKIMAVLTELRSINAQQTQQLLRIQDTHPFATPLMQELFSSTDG
Chain of Estrogen receptor (Homo sapiens) (P03372 whole entry, looked up): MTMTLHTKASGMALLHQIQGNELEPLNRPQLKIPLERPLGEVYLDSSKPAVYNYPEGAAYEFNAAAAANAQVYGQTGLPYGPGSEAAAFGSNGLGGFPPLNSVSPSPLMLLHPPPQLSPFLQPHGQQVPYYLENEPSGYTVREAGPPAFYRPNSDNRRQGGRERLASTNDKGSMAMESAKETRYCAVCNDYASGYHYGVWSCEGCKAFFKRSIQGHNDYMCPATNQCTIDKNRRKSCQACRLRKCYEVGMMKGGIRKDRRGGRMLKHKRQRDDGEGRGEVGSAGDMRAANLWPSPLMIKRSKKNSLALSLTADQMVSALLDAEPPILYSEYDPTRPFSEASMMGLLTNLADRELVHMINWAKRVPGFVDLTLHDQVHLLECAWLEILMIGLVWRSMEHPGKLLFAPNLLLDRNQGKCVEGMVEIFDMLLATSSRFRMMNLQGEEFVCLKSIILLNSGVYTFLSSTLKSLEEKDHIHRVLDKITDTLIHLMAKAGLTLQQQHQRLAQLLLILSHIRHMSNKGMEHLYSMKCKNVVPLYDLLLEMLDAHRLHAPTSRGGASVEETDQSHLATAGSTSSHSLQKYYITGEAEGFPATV
Chain of Thyroid hormone receptor beta (Homo sapiens) (P10828 whole entry, looked up): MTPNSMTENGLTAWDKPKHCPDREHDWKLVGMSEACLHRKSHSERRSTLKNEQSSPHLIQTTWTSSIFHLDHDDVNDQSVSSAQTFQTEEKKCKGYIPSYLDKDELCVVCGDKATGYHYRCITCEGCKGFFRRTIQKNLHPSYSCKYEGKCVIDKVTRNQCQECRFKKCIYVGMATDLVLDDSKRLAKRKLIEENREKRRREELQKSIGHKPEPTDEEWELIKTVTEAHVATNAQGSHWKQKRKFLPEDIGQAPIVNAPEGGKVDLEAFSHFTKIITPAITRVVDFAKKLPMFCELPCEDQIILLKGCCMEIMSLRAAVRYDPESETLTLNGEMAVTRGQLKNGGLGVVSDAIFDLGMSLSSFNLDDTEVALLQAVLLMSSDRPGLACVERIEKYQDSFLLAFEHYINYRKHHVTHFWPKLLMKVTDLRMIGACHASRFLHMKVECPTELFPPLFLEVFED
Chain of Peroxisome proliferator-activated receptor delta (Homo sapiens) (Q03181 whole entry, looked up): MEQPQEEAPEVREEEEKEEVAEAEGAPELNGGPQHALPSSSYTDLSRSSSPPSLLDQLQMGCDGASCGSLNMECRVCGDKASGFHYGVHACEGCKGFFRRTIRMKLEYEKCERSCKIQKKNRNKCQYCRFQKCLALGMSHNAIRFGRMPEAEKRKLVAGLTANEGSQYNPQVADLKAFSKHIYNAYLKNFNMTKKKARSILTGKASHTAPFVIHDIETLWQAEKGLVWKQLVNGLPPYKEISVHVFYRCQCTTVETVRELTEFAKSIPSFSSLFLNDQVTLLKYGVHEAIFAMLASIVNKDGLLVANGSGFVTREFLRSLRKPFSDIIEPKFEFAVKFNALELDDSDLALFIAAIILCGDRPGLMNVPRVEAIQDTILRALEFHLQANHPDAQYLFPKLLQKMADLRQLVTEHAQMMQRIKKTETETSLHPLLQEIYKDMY
Chain of Glucocorticoid receptor (Homo sapiens) (P04150 whole entry, looked up): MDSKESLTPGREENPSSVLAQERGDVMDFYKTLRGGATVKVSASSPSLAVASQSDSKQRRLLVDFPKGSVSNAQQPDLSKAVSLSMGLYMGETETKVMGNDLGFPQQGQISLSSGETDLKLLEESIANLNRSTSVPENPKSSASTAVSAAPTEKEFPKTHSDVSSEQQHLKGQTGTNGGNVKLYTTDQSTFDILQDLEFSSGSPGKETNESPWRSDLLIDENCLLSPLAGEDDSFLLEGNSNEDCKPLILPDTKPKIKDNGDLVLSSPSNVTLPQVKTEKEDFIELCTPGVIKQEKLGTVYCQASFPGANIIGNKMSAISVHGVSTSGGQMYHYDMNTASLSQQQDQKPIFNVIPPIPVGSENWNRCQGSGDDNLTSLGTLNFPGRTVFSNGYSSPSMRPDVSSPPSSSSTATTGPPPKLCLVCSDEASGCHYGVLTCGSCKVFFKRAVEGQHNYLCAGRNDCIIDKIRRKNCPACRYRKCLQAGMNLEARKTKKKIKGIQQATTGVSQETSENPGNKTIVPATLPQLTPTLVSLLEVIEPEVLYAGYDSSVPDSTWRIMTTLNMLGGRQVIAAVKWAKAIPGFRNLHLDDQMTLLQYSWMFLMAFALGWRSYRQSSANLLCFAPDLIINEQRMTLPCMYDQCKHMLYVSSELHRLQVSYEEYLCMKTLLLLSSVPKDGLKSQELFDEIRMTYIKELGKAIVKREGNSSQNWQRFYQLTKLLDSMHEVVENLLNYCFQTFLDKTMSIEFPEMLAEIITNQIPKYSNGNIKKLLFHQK
Chain of Peroxisome proliferator-activated receptor alpha (Homo sapiens) (Q07869 whole entry, looked up): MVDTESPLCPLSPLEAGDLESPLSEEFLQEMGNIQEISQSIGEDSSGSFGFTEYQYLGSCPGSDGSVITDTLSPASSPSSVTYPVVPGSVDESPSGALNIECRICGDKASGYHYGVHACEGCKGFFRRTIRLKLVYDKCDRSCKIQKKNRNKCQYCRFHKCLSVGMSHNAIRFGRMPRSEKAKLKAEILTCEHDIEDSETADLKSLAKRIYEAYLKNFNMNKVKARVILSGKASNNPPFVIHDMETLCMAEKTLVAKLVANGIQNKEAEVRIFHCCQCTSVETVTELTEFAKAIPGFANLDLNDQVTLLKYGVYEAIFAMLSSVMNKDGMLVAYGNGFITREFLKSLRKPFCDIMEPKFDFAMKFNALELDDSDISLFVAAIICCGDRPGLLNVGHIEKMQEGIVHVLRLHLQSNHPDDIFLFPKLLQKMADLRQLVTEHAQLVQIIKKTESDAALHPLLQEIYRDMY

On to `CC(=O)/C=C/C1C(C)=CCCC1(C)C` (stereo unspecified), for which the Potency result in [1], in assay [2], in assay [4], in assay [6], in assay [7] and in assay [12] was “inactive” in each case. In assay [15], the Potency entry is “inactive”. Further, the max response is -18.3% in [3]; 0.774% in assay [5]; 1.01% in [8]; -10.8% (inactive) in assay [9]; -0.682% (inactive) in assay [11]; 1.13% (inactive) in [13]. In addition, the results for the max response in assay [14] and in assay [16] were -13.5% (inactive) and 8.79% (inactive), respectively. The activation in [10] is 0.579% (inactive).

As to `OC1CCCCCCCCCCC1`, the Potency entry in assay [1], in [2], in assay [18], in [4], in [6] and in [7] was “inactive” throughout. Besides, the Potency entry in assay [12] and in assay [15] was “inactive” in each case. In addition, the activation in assay [17] is -19.4% (inactive); in assay [19], 0.918% (inactive); in assay [10] it was 1.93% (inactive). The max response is 17.8% in [3]; 10.2% in assay [5]; -1.99% in assay [8]; -4.46% (inactive) in assay [9]; 3.88% (inactive) in assay [13]; -3.86% (inactive) in assay [16]. Also, the outcome in [20] was inactive.

Regarding `c1ccc(OCCOc2ccccc2)cc1`, the Potency entry in assay [1], in [2], in [18], in [4], in assay [7] and in assay [15] was “inactive” in each case. Besides, the activation in assay [17] is -7.01% (inactive); in assay [19] it was -1.28% (inactive); in [10] it was 8.39% (inactive). In addition, the max response in [3] is 9.85%; in assay [8] it was -12.8%; in assay [9], -10.1% (inactive); in assay [11], 0.31% (inactive); in assay [13], -8.94% (inactive); in [14], -4.78% (inactive).

For the compound `O=C(OCCOCCOC(=O)c1ccccc1)c1ccccc1`, the Potency result in assay [1], in assay [2], in assay [4], in [6], in [7] and in assay [12] was “inactive” in each case. For the same compound, the Potency result in assay [15] was “inactive”. Moreover, the results for the activation in assay [17], in assay [19] and in assay [10] were -2.84% (inactive), 0.298% (inactive) and 1.92% (inactive), respectively. The max response in [3] was 59.9%; in assay [5], -16.7%; in assay [8] it was -7.11%; in [11] it was -0.375% (inactive); in assay [13], -6.77% (inactive); in [14], -9.08% (inactive). For the same compound, the max response in assay [16] was 2.6% (inactive). In addition, the outcome in assay [20] was inactive.

Turning to `CCCCCCCCCCCC(=O)N(C)CC(=O)O`, the Potency entry in [1], in [2], in assay [6], in assay [7], in assay [12] and in assay [15] was “inactive” in each case. In addition, the values for the activation in assay [17] and in assay [10] were -0.898% (inactive) and 0.0412% (inactive), respectively. Further, the max response is 21.8% in assay [5]; 7.91% in assay [8]; 6.82% (inactive) in assay [9]; 19.7% (inactive) in assay [13]; -6.6% (inactive) in [14]; -2.95% (inactive) in assay [16]. For the same compound, the call in assay [20] was inactive.

For `Nc1nc(N)nc(-c2ccccc2)n1`, the Potency result in [1], in assay [2], in [18], in assay [4], in [6] and in assay [7] was “inactive” each time. In assay [15], the Potency entry was “inactive”. The activation in assay [17] was -8.55% (inactive); in [19], 0.267% (inactive); in [10] it was 5.62% (inactive). Moreover, the max response in assay [3] is 20.7%; in assay [5], -9.5%; in assay [8], -13.3%; in assay [9], -4.65% (inactive); in [11], 0.149% (inactive); in [13], -8.33% (inactive). In addition, the max response in assay [14] was -4.29% (inactive); in [16] it was 2.49% (inactive). Further, the compound was called inactive in [20].
